For ten molecules, growth inhibition results are on record in PubChem BioAssay (NCI).

Test [1] is described as follows: NCI Yeast Anticancer Drug Screen. Data for the rad50 strain (AID 155).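 Also: 0% = growth of vehicle-only cultures of the same strain.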 To be noted: S. cerevisiae rad50 strain growth inhibition, stronger effect = higher value. The method in brief:
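DNA repair mutant yeast, compound exposure, growth read-out; inhibition is taken relative to vehicle.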

Test [2] in a line: NCI Yeast Anticancer Drug Screen. Data for the sgs1 mgt1 strain (AID 161).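 Also: 0% = growth of cultures given vehicle only.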 To be noted: S. cerevisiae sgs1 mgt1 strain, stronger effect = higher value. The procedure, abridged: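 Genetically altered yeast, compound exposure, growth inhibition relative to vehicle.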
Test [3] is described as follows: NCI Yeast Anticancer Drug Screen. Data for the cln2 rad14 strain (AID 165).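 Also: 0% = growth equal to vehicle treated cultures.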 As to conditions: S. cerevisiae cln2 rad14 strain, stronger effect = higher value. The procedure, abridged:
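The screen exposed genetically defined yeast (cln2 rad14) to test compounds and scored growth inhibition relative to vehicle-treated controls.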

A short description of test [4]: NCI Yeast Anticancer Drug Screen. Data for the bub3 strain (AID 167). To be noted: S. cerevisiae bub3 mutant strain, stronger effect = higher value. The procedure, abridged: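 In this screen, a yeast mutant lacking normal mitotic checkpoint function is challenged with compound. Relative growth versus vehicle gives the inhibition value.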
The nature of test [5]: NCI Yeast Anticancer Drug Screen. Data for the mlh1 rad18 strain (AID 175). To be noted: S. cerevisiae mlh1 rad18 strain growth inhibition, stronger effect = higher value. The method in brief: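 Compound-treated yeast growth, normalised to vehicle controls. Strain bears defined DNA repair mutations.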
The nature of test [6]: NCI Yeast Anticancer Drug Screen. Data for the mec2-1 strain (AID 157). As to conditions: S. cerevisiae mec2-1 strain, stronger effect = higher value. The method in brief: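 Cells of the genetically defined mec2-1 yeast strain are incubated with test compound. Inhibition of growth is calculated against vehicle-treated controls.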
Setting [7] is: at 5.0 µM (retest, dose inferred, filed as 0.5).
Where [8] appears, read: at 50.0 µM (retest, dose inferred, filed as 5.0).

Several values for one entry are separate records, joined by “and”; a condition that tells them apart may be missing. Identical values can stand only once. Compounds without any hit were thinned out: in the full panel of roughly 79,000, 15% have a hit. Values without a mark were called inactive. Activity calls are given as the source filed them. Rule as the data show it: active = growth inhibition above about 70%; inactive = the rest.

As for `O=C(Oc1cccc2cccnc12)c1ccccc1`, the growth inhibition was 4% in test [1] (setting [7]); 97% (active) in test [1] (setting [8]); 96.4% (active) in test [1] (at 50.0 µM); -4% in test [2] (setting [7]); 97% (active) in test [2] (setting [8]); 93.6% (active) in test [2] (at 50.0 µM). For the same molecule, the growth inhibition in test [3] (setting [7]) was 2%; in test [3] (setting [8]), 85% (active); in test [3] (at 50.0 µM), 91.2% (active); in test [4] (setting [7]), 28%; in test [4] (setting [8]), 99% (active); in test [4] (at 50.0 µM), 98% (active). The values for the growth inhibition in test [5] (setting [7]), in test [5] (setting [8]) and in test [5] (at 50.0 µM) were 7%, 98% (active) and 95.2% (active), respectively.

As for `COC(=O)c1ncc(Cl)cc1Cl`, the growth inhibition in test [1] (setting [7]) is 3%; in test [1] (setting [8]), -4%; in test [1] (at 50.0 µM), 59.9%; in test [2] (setting [7]), 0%; in test [2] (setting [8]), -7%; in test [2] (at 50.0 µM), 58.8%. Further, the growth inhibition is 7% in test [3] (setting [7]); -7% in test [3] (setting [8]); 22.1% in test [3] (at 50.0 µM); 1% in test [4] (setting [7]); -19% in test [4] (setting [8]); 38.4% in test [4] (at 50.0 µM). The growth inhibition in test [5] (setting [7]) was 0%; in test [5] (setting [8]), -1%; in test [5] (at 50.0 µM), 46.4%.

Take `CC(=O)OC1CCC23COC(CC(C)C2C)C3(Br)C1` (stereo not given): the growth inhibition is -5% in test [1] (setting [7]); 12% in test [1] (setting [8]); -19.5% in test [1] (at 50.0 µM); 2% in test [2] (setting [7]); 8% in test [2] (setting [8]); 1.4% in test [2] (at 50.0 µM). Further, the growth inhibition in test [3] (setting [7]) is -2%; in test [3] (setting [8]), -5%; in test [3] (at 50.0 µM) it was 52.3%; in test [4] (setting [7]) it was 6%; in test [4] (setting [8]), 1%; in test [4] (at 50.0 µM), -4.55%. The growth inhibition was 3% in test [5] (setting [7]), -4% in test [5] (setting [8]) and 1.7% in test [5] (at 50.0 µM).

Turning to `CCN(CC)CCN1C(=O)c2c(c3c4cccc(Cl)c4n(C4OC(CO)C(OC)C(O)C4O)c3c3[nH]c4c(Cl)cccc4c23)C1=O` (stereo not given), the growth inhibition is 88% (active) in test [1] (setting [7]); 97% (active) in test [1] (setting [8]); 84% (active) in test [1] (at 50.0 µM); 21% in test [2] (setting [7]); 96% (active) in test [2] (setting [8]); 90.5% (active) in test [2] (at 50.0 µM). Moreover, the growth inhibition in test [3] (setting [7]) is 67%; in test [3] (setting [8]), 90% (active); in test [3] (at 50.0 µM), 89.5% (active); in test [4] (setting [7]), 43%; in test [4] (setting [8]), 97% (active); in test [4] (at 50.0 µM), 89.2% (active). Further, the growth inhibition in test [5] (setting [7]) was 76% (active); in test [5] (setting [8]) it was 97% (active); in test [5] (at 50.0 µM), 91% (active).

With `Cc1ccc(S(=O)(=O)Nc2ccc3c(c2)C(=O)c2ccccc2-3)cc1`, the growth inhibition in test [1] (setting [7]) was 14%; in test [1] (setting [8]) it was 90% (active); in test [1] (at 50.0 µM) it was 91.7% (active); in test [2] (setting [7]), 7%; in test [2] (setting [8]), 95% (active); in test [2] (at 50.0 µM), 91.3% (active). Further, the growth inhibition in test [3] (setting [7]) was -5%; in test [3] (setting [8]), 89% (active); in test [3] (at 50.0 µM), 58.5%; in test [4] (setting [7]), 6%; in test [4] (setting [8]), 94% (active); in test [4] (at 50.0 µM), 93.7% (active). Further, the growth inhibition in test [5] (setting [7]) was 17%; in test [5] (setting [8]), 94% (active); in test [5] (at 50.0 µM), 84.9% (active).

As for `CC1=CC(O)C2CC1C2(C)C` (stereo not given), the growth inhibition in test [1] (at 50.0 µM) was 12.1% and 3.35% and 3.95%; in test [6] (at 50.0 µM) it was -24.1% and -1.15% and -0.85%; in test [2] (at 50.0 µM) it was -12.6% and 3.35% and -8.95%; in test [3] (at 50.0 µM), 3.25% and -9% and -2.6%; in test [4] (at 50.0 µM), -6.5% and -10.9% and 2.05%; in test [5] (at 50.0 µM), -8.1% and 0.55% and 8.15%.

With `O=C1OCc2cccc3cccc1c23`, the growth inhibition in test [1] (setting [7]) was 7%; in test [1] (setting [8]) it was 84% (active); in test [1] (at 50.0 µM), 88.5% (active); in test [2] (setting [7]), 4%; in test [2] (setting [8]) it was 29%; in test [2] (at 50.0 µM), 70.3% (active). Besides, the growth inhibition in test [3] (setting [7]) was 8%; in test [3] (setting [8]), 38%; in test [3] (at 50.0 µM) it was 36.5%; in test [4] (setting [7]), 11%; in test [4] (setting [8]) it was 69%; in test [4] (at 50.0 µM), 27.8%. For the same molecule, the growth inhibition in test [5] (setting [7]) is 5%; in test [5] (setting [8]), 36%; in test [5] (at 50.0 µM), 62%.

Regarding `CC#Cc1cc2c(cc1O)CC[C@@H]1[C@@H]2CC[C@]2(C)[C@@H](O)CC[C@@H]12`, the growth inhibition in test [6] (setting [7]) is 22%; in test [6] (setting [8]) it was 100% (active); in test [6] (at 50.0 µM), 90.3% (active); in test [2] (setting [7]), 24%; in test [2] (setting [8]), 99% (active); in test [2] (at 50.0 µM) it was 88.5% (active). Further, the growth inhibition in test [3] (setting [7]) is 20%; in test [3] (setting [8]), 99% (active); in test [3] (at 50.0 µM) it was 72.4% (active); in test [4] (setting [7]), 26%; in test [4] (setting [8]), 99% (active); in test [4] (at 50.0 µM), 87.7% (active).

As to `CCCCOc1c(OCCCC)c(=O)c1=O`, the growth inhibition was 88% (active) in test [6] (setting [7]); 79% (active) in test [6] (setting [8]); -48.5% in test [6] (at 50.0 µM); 14% in test [2] (setting [7]); 19% in test [2] (setting [8]); -31.6% in test [2] (at 50.0 µM). Further, the growth inhibition in test [3] (setting [7]) is 37%; in test [3] (setting [8]) it was 48%; in test [3] (at 50.0 µM), 16.4%; in test [4] (setting [7]), 54%; in test [4] (setting [8]) it was 54%; in test [4] (at 50.0 µM), -26.6%. The growth inhibition in test [5] (setting [7]) is 78% (active); in test [5] (setting [8]) it was 55%; in test [5] (at 50.0 µM), 40.5%.

Consider `C[C@]12CC[C@H](O)C[C@@H]1CC[C@@H]1[C@@H]2C(=O)C[C@]2(C)C3=CC(=O)O[C@H]3C[C@@H]12`, for which the growth inhibition in test [6] (setting [7]) is 27%; in test [6] (setting [8]), 98% (active); in test [6] (at 50.0 µM), 91% (active); in test [3] (setting [7]), -3%; in test [3] (setting [8]), 94% (active); in test [3] (at 50.0 µM), 57.6%. The growth inhibition in test [4] (setting [7]) is 11%; in test [4] (setting [8]) it was 97% (active); in test [4] (at 50.0 µM) it was 92.6% (active); in test [5] (setting [7]), 34%; in test [5] (setting [8]), 98% (active); in test [5] (at 50.0 µM) it was 96.8% (active).
